Laboratory results from the supplement of paper PMC12645437, “Orthogonal IMiD-Degron Pairs Induce Selective Protein Degradation in Cells” (ACS Chemical Biology, 2025).
The full ranking holds about 8,300 sequences; the median of “log2 fold change of degron read counts, EGFP-low vs EGFP+ sorted cells (limma voom), compound-induced degradation” is about -1.1, and the highest 2% start at about 3.2. This excerpt belongs to a sample that is enriched for the highest values.

T1: CRBN, Q96SW2
T1 chain: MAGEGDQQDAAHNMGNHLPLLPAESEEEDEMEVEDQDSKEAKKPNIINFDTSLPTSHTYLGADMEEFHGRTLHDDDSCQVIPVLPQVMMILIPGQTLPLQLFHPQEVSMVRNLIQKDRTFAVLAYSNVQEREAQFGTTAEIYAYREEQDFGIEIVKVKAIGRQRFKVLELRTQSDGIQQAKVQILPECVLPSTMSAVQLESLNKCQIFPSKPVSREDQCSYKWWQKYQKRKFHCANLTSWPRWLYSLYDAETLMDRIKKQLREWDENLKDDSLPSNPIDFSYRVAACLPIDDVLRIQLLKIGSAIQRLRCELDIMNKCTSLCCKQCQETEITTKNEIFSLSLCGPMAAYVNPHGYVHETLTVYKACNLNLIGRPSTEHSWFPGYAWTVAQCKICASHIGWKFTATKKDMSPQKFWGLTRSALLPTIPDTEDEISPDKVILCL


Target: T1, CRBN, Q96SW2
Assay: log2 fold change of degron read counts, EGFP-low vs EGFP+ sorted cells (limma voom), compound-induced degradation; higher = more compound-induced degradation of the degron-EGFP fusion; degrons are variants of IKZF1/3 zinc finger 2; compound dose not given here
Conditions: Jurkat, 18 h
[1] = compound: compound 19 (5-tert-butyl-thalidomide)
[2] = compound: compound 22 (5-morpholino-thalidomide)
[3] = compound: compound 33 (diphenyl IMiD analogue)
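Note: pooled lentiviral library of zinc finger degron-EGFP fusions in mCherry-positive Jurkat cells, FACS-sorted after compound exposure, with degron abundance counted by next-generation sequencing.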

| Sequence | log2 fold change of degron read counts [1] | log2 fold change of degron read counts [2] | log2 fold change of degron read counts [3] | log2 fold change of degron read counts (compound: thalidomide) |
| --- | --- | --- | --- | --- |
| FVCDQCGAFFTQKGNLLRHIKL [46F_47V_49D_50Q_52G_53A_54F_55F_67L_, Q9UKT9] | -2.6 | -2.32 | -2.12 | -2.19 |
| FFCSVCGHPFTQKGNLLRHIKL [46F_47F_49S_50V_52G_53H_54P_55F_67L_, Q9UKT9] | -0.493 | -1.26 | -1.56 | -1.25 |
| FRCPVCGAHFTQKGNLLRHIKL [46F_47R_49P_50V_52G_53A_54H_55F_67L_, Q9UKT9] | -0.862 | -0.227 | 0.973 | 0.478 |
| FVCPVCGAHFTQKGNLLRHIKL [46F_47V_49P_50V_52G_53A_54H_55F_67L_, Q9UKT9] | -0.62 | 1.87 | 1.15 | 2.07 |
| FQCPVCGAHFTQKGNLLRHIKL [46F_47Q_49P_50V_52G_53A_54H_55F_67L_, Q9UKT9] | -0.252 | 1.64 | 1.32 | 3.27 |
| FDCPVCGAHFTQKGNLLRHIKL [46F_47D_49P_50V_52G_53A_54H_55F_67L_, Q9UKT9] | 2.9 | 1.04 | 0.819 | 1.19 |
| FGCPVCGAHFTQKGNLLRHIKL [46F_47G_49P_50V_52G_53A_54H_55F_67L_, Q9UKT9] | 2.85 | 0.903 | 1.38 | 0.174 |
| FACPVCGAHFTQKGNLLRHIKL [46F_47A_49P_50V_52G_53A_54H_55F_67L_, Q9UKT9] | 2.93 | 1.05 | 0.871 | 0.221 |
| FYCPVCGAHFTQKGNLLRHIKL [46F_47Y_49P_50V_52G_53A_54H_55F_67L_, Q9UKT9] | 2.89 | 3.48 | 2.31 | 0.928 |
| FWCPVCGAHFTQKGNLLRHIKL [46F_47W_49P_50V_52G_53A_54H_55F_67L_, Q9UKT9] | 2.57 | 3.79 | 1.99 | 0.84 |
| FMCPVCGAHFTQKGNLLRHIKL [46F_47M_49P_50V_52G_53A_54H_55F_67L_, Q9UKT9] | -0.687 | 0.177 | 2.13 | 0.77 |
| LACEICGFLCTQKGNLLRHIKL [46L_47A_49E_50I_52G_53F_54L_55C_67L_, Q9UKT9] | 0.343 | -0.688 | -1.12 | -0.901 |
| FGCDICGAFFTQKGNLLRHIKL [46F_47G_49D_50I_52G_53A_54F_55F_67L_, Q9UKT9] | 0.984 | -0.922 | 1.74 | -1.18 |
| FECPICGHKFTQKGNLLRHIKL [46F_47E_49P_50I_52G_53H_54K_55F_67L_, Q9UKT9] | -3.48 | -2.51 | -2.67 | -1.19 |
| FDCEICGRLFTQKGNLLRHIKL [46F_47D_49E_50I_52G_53R_54L_55F_67L_, Q9UKT9] | -2.24 | -1.71 | -0.0163 | -0.815 |
| FWCDICGATFTQKGNLLRHIKL [46F_47W_49D_50I_52G_53A_54T_55F_67L_, Q9UKT9] | 2.74 | 3.05 | 0.604 | -1.08 |
| FGCEICGREFTQKGNLLRHIKL [46F_47G_49E_50I_52G_53R_54E_55F_67L_, Q9UKT9] | -2.14 | -2.75 | -2.14 | -2.84 |
| FECEICGARFTQKGNLLRHIKL [46F_47E_49E_50I_52G_53A_54R_55F_67L_, Q9UKT9] | 1.13 | -0.528 | 1.59 | 3.55 |
| FACEICGAFFTQKGNLLRHIKL [46F_47A_49E_50I_52G_53A_54F_55F_67L_, Q9UKT9] | 2.61 | 0.556 | -0.131 | -0.84 |
| FCCEICGAFFTQKGNLLRHIKL [46F_47C_49E_50I_52G_53A_54F_55F_67L_, Q9UKT9] | 0.678 | -0.0744 | 1.4 | -0.2 |
| FYCEICGAFFTQKGNLLRHIKL [46F_47Y_49E_50I_52G_53A_54F_55F_67L_, Q9UKT9] | 3.38 | 3.27 | 2.4 | -0.228 |
| FWCEICGALFTQKGNLLRHIKL [46F_47W_49E_50I_52G_53A_54L_55F_67L_, Q9UKT9] | 2.93 | 2.99 | 2.06 | -0.0847 |
| FWCEICGARFTQKGNLLRHIKL [46F_47W_49E_50I_52G_53A_54R_55F_67L_, Q9UKT9] | 3.43 | 3.51 | 1.48 | 1.46 |
| FFCEICGARFTQKGNLLRHIKL [46F_47F_49E_50I_52G_53A_54R_55F_67L_, Q9UKT9] | 3.53 | 3.66 | 1.66 | 1.89 |
| FECEICGALFTQKGNLLRHIKL [46F_47E_49E_50I_52G_53A_54L_55F_67L_, Q9UKT9] | -2.06 | -1.77 | 0.784 | 1.34 |
| FTCEICGARFTQKGNLLRHIKL [46F_47T_49E_50I_52G_53A_54R_55F_67L_, Q9UKT9] | 1.84 | 3.12 | 1.85 | 3.23 |
| FHCPICGHSFTQKGNLLRHIKL [46F_47H_49P_50I_52G_53H_54S_55F_67L_, Q9UKT9] | -2.13 | -1.94 | -1.36 | -2.32 |
| FDCNQCGRHFTQKGNLLRHIKL [46F_47D_49N_50Q_52G_53R_54H_55F_67L_, Q9UKT9] | -2.61 | -2.91 | -2.55 | -2.64 |
